This is an account of results in PubChem BioAssay (NCI).

Among the test systems are SK-MEL-2 melanoma; EKVX NSCLC; SN12C renal; UO-31 renal; ACHN renal; CAKI-1 renal; A498 renal; CCRF-CEM leukemia; MOLT-4 leukemia; SR leukemia; RPMI-8226 leukemia; OVCAR-8 ovarian; OVCAR-5 ovarian; OVCAR-4 ovarian; SK-OV-3 ovarian; IGROV1 ovarian; OVCAR-3 ovarian; NCI/ADR-RES ovarian; HS 578T breast; TK-10 renal.
Common to all, as to test: NCI-60 one-dose screen, 48 h (100 = growth as untreated, 0 = no growth, -100 = all killed)
Common to all, as to conditions: 10 µM unless noted

Compounds without any hit were thinned out: in the full panel of roughly 83,000, 20% have a hit.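 How to read the values: 0–100, growth inhibition (40 = 60% inhibited); 0, no net growth; -100 to 0, cell death (-40 = 40% of starting cells died; -100 = all dead).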 Unmarked numbers belong to inactive results. The source made the active and inactive calls. The calls were made as follows: active = growth percent below 10; inactive = the rest.

On to `Cn1cc(-c2nonc2-c2cn(C)c3ccc(F)cc23)c2cc(F)ccc21`, for which the growth with SK-MEL-2 melanoma was 30.5%; with EKVX NSCLC it was 67.9%; with SN12C renal, 61.6%; in the experiment with UO-31 renal, 68.6%; in the experiment with ACHN renal, 70.3%; in the experiment on CAKI-1 renal, 42%. Also, the growth with A498 renal was 54.2%; in the experiment with CCRF-CEM leukemia it was 33.6%; in the experiment on MOLT-4 leukemia it was 29.1%; with SR leukemia, 31.8%; in the experiment on RPMI-8226 leukemia, 81.4%; in the experiment with OVCAR-8 ovarian it was 81.7%. Also, the growth with OVCAR-5 ovarian is 92%; in the experiment with OVCAR-4 ovarian, 79%; in the experiment with SK-OV-3 ovarian it was 45.1%; with IGROV1 ovarian, 52.5%; in the experiment on OVCAR-3 ovarian, 23.4%; in the experiment with NCI/ADR-RES ovarian, 30.9%.
Consider `COc1ccc(S(=O)(=O)N2CCCCCC2)cc1NC(=O)c1[nH]c(C)c2c1CCCCC2=O`, for which the growth with SK-MEL-2 melanoma was 43.4%; in the experiment on EKVX NSCLC it was 38.4%; in the experiment on SN12C renal, 36.9%; with UO-31 renal it was 12.1%; with ACHN renal, 25.2%; in the experiment with CAKI-1 renal it was 12.7%. Also, the growth in the experiment on A498 renal was -25.6% (active); in the experiment on CCRF-CEM leukemia it was 33.7%; with MOLT-4 leukemia it was 30.6%; in the experiment with SR leukemia, 35.6%; in the experiment on RPMI-8226 leukemia it was 10.7%; in the experiment on OVCAR-8 ovarian it was 28.5%. Moreover, the growth with OVCAR-5 ovarian is 50.5%; with OVCAR-4 ovarian it was 37.3%; in the experiment with SK-OV-3 ovarian, 14.1%; in the experiment with IGROV1 ovarian it was 24.2%; in the experiment on OVCAR-3 ovarian, 30.4%; in the experiment with HS 578T breast, 17.5%. Besides, the growth in the experiment with NCI/ADR-RES ovarian was 29.2%.
`O=C(COc1cccc(/C=C2\CSc3ccccc3C2=O)c1)Nc1nccs1`: the growth with SK-MEL-2 melanoma was 69.3%; in the experiment with EKVX NSCLC it was 25.5%; in the experiment with SN12C renal, 89.4%; in the experiment with UO-31 renal, 60.1%; in the experiment on ACHN renal, 69.9%; with CAKI-1 renal, 78.1%. In addition, the growth was 4.26% (active) in the experiment on CCRF-CEM leukemia; -51.1% (active) in the experiment on MOLT-4 leukemia; -47% (active) with SR leukemia; -31.2% (active) in the experiment with RPMI-8226 leukemia; 31% with OVCAR-8 ovarian; 83.8% in the experiment on OVCAR-5 ovarian. For the same compound, the growth in the experiment with OVCAR-4 ovarian was 78.3%; in the experiment on SK-OV-3 ovarian, 116%; in the experiment with IGROV1 ovarian, -52.2% (active); in the experiment with OVCAR-3 ovarian, 24.4%; in the experiment with HS 578T breast, -8.26% (active); in the experiment on NCI/ADR-RES ovarian, 54.8%.
As for `CCOC(=O)c1sc(Nc2ccc(Cl)cc2)nc1C`, the growth was -0.883% (active) in the experiment on SK-MEL-2 melanoma; 7.71% (active) in the experiment on EKVX NSCLC; -9.64% (active) in the experiment on UO-31 renal; 26.5% in the experiment on TK-10 renal; 14.3% in the experiment on ACHN renal; 10.4% in the experiment on CAKI-1 renal. The growth is -32.9% (active) with A498 renal; 17.8% in the experiment on CCRF-CEM leukemia; 10.7% in the experiment with MOLT-4 leukemia; 11% in the experiment with SR leukemia; 7.4% (active) in the experiment with RPMI-8226 leukemia; 19.8% in the experiment with OVCAR-8 ovarian. The growth was 51.6% in the experiment with OVCAR-5 ovarian; 18.2% with OVCAR-4 ovarian; 20.3% in the experiment on SK-OV-3 ovarian; 19.3% with IGROV1 ovarian; 27.4% with OVCAR-3 ovarian; 10.1% in the experiment on HS 578T breast. Besides, the growth with NCI/ADR-RES ovarian was 17.5%.
For the compound `CNC(=O)c1cc(Oc2ccc(NC(=O)Nc3ccc(Cl)c(OC(F)(F)F)c3)c(F)c2)ccn1`, the growth with SK-MEL-2 melanoma is 14.4%; in the experiment on EKVX NSCLC, 26.2%; in the experiment on UO-31 renal, 23%; in the experiment with TK-10 renal, 37.3%; in the experiment with ACHN renal, 28.2%; in the experiment on CAKI-1 renal, 45.8%. In addition, the growth was 36.9% with A498 renal; 30.1% in the experiment on CCRF-CEM leukemia; 20.2% with MOLT-4 leukemia; 30% in the experiment with SR leukemia; 13.6% in the experiment on RPMI-8226 leukemia; 30.3% in the experiment with OVCAR-8 ovarian. The growth in the experiment on OVCAR-4 ovarian is 5.4% (active); with SK-OV-3 ovarian it was 64.9%; in the experiment with IGROV1 ovarian, 46.4%; with OVCAR-3 ovarian, 39.8%; in the experiment with HS 578T breast it was 51.9%; in the experiment on NCI/ADR-RES ovarian, 31.6%.
On to `FC(F)(F)c1ccc(-c2cn3nc(-c4c[nH]c5ccc(Br)cc45)sc3n2)cc1`, for which the growth in the experiment with SK-MEL-2 melanoma was 97.8%; with EKVX NSCLC, 68.9%; in the experiment on UO-31 renal, 68.8%; in the experiment on TK-10 renal, 112%; in the experiment on ACHN renal, 88.6%; in the experiment on CAKI-1 renal, 61.4%. Also, the growth in the experiment on A498 renal is 113%; in the experiment with CCRF-CEM leukemia, 95%; in the experiment with MOLT-4 leukemia, 87.6%; with SR leukemia, 85.9%; with RPMI-8226 leukemia it was 107%; in the experiment with OVCAR-8 ovarian it was 105%. Also, the growth is 95.5% in the experiment on OVCAR-5 ovarian; 102% with OVCAR-4 ovarian; 92.7% with SK-OV-3 ovarian; 73.2% in the experiment with IGROV1 ovarian; 107% with OVCAR-3 ovarian; 89.1% in the experiment on HS 578T breast. Further, the growth with NCI/ADR-RES ovarian is 96%.
Regarding `CCCn1c(=O)[nH]c(N)c([C@H]2c3ccccc3Oc3[nH]c(=O)n(CCC)c(=O)c32)c1=O`, the growth in the experiment with SK-MEL-2 melanoma is 92%; with EKVX NSCLC, 93.2%; with UO-31 renal, 78.8%; with TK-10 renal, 79%; in the experiment on ACHN renal it was 73.6%; in the experiment with CAKI-1 renal, 86.1%. Moreover, the growth is 92.9% in the experiment with A498 renal; 14.3% in the experiment on CCRF-CEM leukemia; 39.5% with MOLT-4 leukemia; 4.41% (active) in the experiment on SR leukemia; 81.7% in the experiment with RPMI-8226 leukemia; 78.9% in the experiment on OVCAR-8 ovarian. The growth with OVCAR-5 ovarian was 99.4%; with OVCAR-4 ovarian it was 64.6%; in the experiment on IGROV1 ovarian, 89%; with OVCAR-3 ovarian, 13.8%; in the experiment with HS 578T breast, 92.8%; in the experiment on NCI/ADR-RES ovarian it was 94.8%.
In the case of `O=c1cc(CSc2nnc(-c3ccc(F)cc3)o2)c2ccc3ccccc3c2o1`, the growth in the experiment with SK-MEL-2 melanoma was 87%; in the experiment on EKVX NSCLC, 88.7%; in the experiment with UO-31 renal it was 77.7%; in the experiment on TK-10 renal, 102%; in the experiment on ACHN renal, 96.7%; in the experiment with CAKI-1 renal it was 91.1%. For the same compound, the growth in the experiment with A498 renal is 94.6%; in the experiment on CCRF-CEM leukemia, 112%; in the experiment with MOLT-4 leukemia, 95.9%; in the experiment on SR leukemia, 94.1%; in the experiment with RPMI-8226 leukemia it was 101%; in the experiment with OVCAR-8 ovarian it was 96.4%. For the same compound, the growth with OVCAR-5 ovarian was 93%; in the experiment on OVCAR-4 ovarian it was 108%; with SK-OV-3 ovarian it was 82.4%; with IGROV1 ovarian, 101%; with OVCAR-3 ovarian it was 101%; in the experiment on HS 578T breast, 95.5%. Moreover, the growth in the experiment with NCI/ADR-RES ovarian was 91.8%.
